According to PubChem BioAssay AID1159580 (chemical genetic matrix, 2015):
“And” between values parts separate entries of the source, which are not always exact repeats. Identical values can stand only once. In all, about 5,500 compounds went through this assay and about 2,000 (36%) were called active. About 18% were inconclusive and are not listed. Cut-off read from the data, not from the text of the source: active = normalized growth mostly below about 0.91 (no sharp cut-off); inconclusive = no clear call, values can overlap the other calls; inactive = mostly above about 0.92. Some of the results follow.

Assay: chemical genetic growth profiling, strain panel (AID 1159580);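 note: tested at 20 µM; growth read once vehicle control cultures reached saturation at 30 °C; 1 = growth at the plate median or of vehicle wells; lower values mean less growth of the strain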
Conditions: growth OD

Measured: normalized growth

NNCCc1ccccc1
inactive: S. cerevisiae deletion strains, locus YJR066W, strain TOR1, active compounds read low 0.945 | S. cerevisiae deletion strains, locus YJR075W, strain HOC1, active compounds read low 0.986 | S. cerevisiae deletion strains, locus YKL009W, strain mrt4, active compounds read low 0.995 | S. cerevisiae deletion strains, locus YKL068W, active compounds read low 0.986 | S. cerevisiae deletion strains, locus YKL085W, strain MDH1 (second series), active compounds read low 0.998 | S. cerevisiae deletion strains, locus YKL085W, strain MDH1, active compounds read low 0.998 | S. cerevisiae deletion strains, locus YKL160W, strain elf1, active compounds read low 1 | S. cerevisiae deletion strains, locus YKL190W, strain CNB1, active compounds read low 0.966 | S. cerevisiae deletion strains, locus YKR001C, strain vps1, active compounds read low 0.992 | S. cerevisiae deletion strains, locus YKR026C, strain gcn3, active compounds read low 1.01 | S. cerevisiae deletion strains, locus YKR091W, strain srl3, active compounds read low 1.01 | S. cerevisiae deletion strains, locus YLL001W, strain dnm1, active compounds read low 1 | S. cerevisiae deletion strains, locus YLL026W, active compounds read low 1 | S. cerevisiae deletion strains, locus YLL041C, strain sdh2, active compounds read low 1 | S. cerevisiae deletion strains, locus YLR027C, strain aat2, active compounds read low 1.01 | S. cerevisiae deletion strains, locus YLR039C, strain RIC1, active compounds read low 0.897 | S. cerevisiae deletion strains, locus YLR058C, strain SHM2, active compounds read low 0.974 | S. cerevisiae deletion strains, locus YLR102C, strain apc9, active compounds read low 0.991 | S. cerevisiae deletion strains, locus YLR113W, strain HOG1, active compounds read low 0.987 | S. cerevisiae deletion strains, locus YLR221C, strain rsa3, active compounds read low 1.01 | S. cerevisiae deletion strains, locus YLR258W, strain gsy2, active compounds read low 1.01 | S. cerevisiae deletion strains, locus YLR262C, strain YPT6 (second series), active compounds read low 0.969 | S. cerevisiae deletion strains, locus YLR262C, strain YPT6, active compounds read low 0.858 | S. cerevisiae deletion strains, locus YLR268W, strain sec22, active compounds read low 1.05 | S. cerevisiae deletion strains, locus YLR320W, strain mms22, active compounds read low 1.02 | S. cerevisiae deletion strains, locus YLR330W, strain CHS5, active compounds read low 0.994 | S. cerevisiae deletion strains, locus YLR342W, strain FKS1 (second series), active compounds read low 0.997 | S. cerevisiae deletion strains, locus YLR342W, strain FKS1, active compounds read low 1.02 | S. cerevisiae deletion strains, locus YLR357W, strain rsc2, active compounds read low 0.969 | S. cerevisiae deletion strains, locus YLR370C, strain arc18, active compounds read low 1.01 | S. cerevisiae deletion strains, locus YLR371W, strain rom2, active compounds read low 0.966 | S. cerevisiae deletion strains, locus YLR384C, strain iki3, active compounds read low 1.01 | S. cerevisiae deletion strains, locus YLR418C, strain cdc73, active compounds read low 0.965 | S. cerevisiae deletion strains, locus YML016C, strain PPZ1, active compounds read low 0.989 | S. cerevisiae deletion strains, locus YML032C, strain rad52, active compounds read low 0.996 | S. cerevisiae deletion strains, locus YML120C, strain ndi1, active compounds read low 1.01 | S. cerevisiae deletion strains, locus YML124C, strain tub3, active compounds read low 0.986 | S. cerevisiae deletion strains, locus YMR058W, strain fet3, active compounds read low 1 | S. cerevisiae deletion strains, locus YMR078C, strain ctf18, active compounds read low 0.969 | S. cerevisiae deletion strains, locus YMR125W, strain sto1, active compounds read low 0.999 | S. cerevisiae deletion strains, locus YMR129W, active compounds read low 1 | S. cerevisiae deletion strains, locus YMR205C, strain PFK2, active compounds read low 1.02 | S. cerevisiae deletion strains, locus YMR223W, strain ubp8, active compounds read low 0.95 | S. cerevisiae deletion strains, locus YMR231W, strain pep5, active compounds read low 1.01 | S. cerevisiae deletion strains, locus YMR263W, strain SAP30, active compounds read low 1 | S. cerevisiae deletion strains, locus YMR307W, strain GAS1, active compounds read low 1 | S. cerevisiae deletion strains, locus YNL067W, strain RPL9B, active compounds read low 0.981 | S. cerevisiae deletion strains, locus YNL071W, strain lat1, active compounds read low 1.01 | S. cerevisiae deletion strains, locus YNL128W, strain TEP1, active compounds read low 1.01 | S. cerevisiae deletion strains, locus YNL153C, strain GIM3, active compounds read low 0.99 | S. cerevisiae deletion strains, locus YNL175C, strain NOP13, active compounds read low 1 | S. cerevisiae deletion strains, locus YNL183C, strain NPR1, active compounds read low 0.958 | S. cerevisiae deletion strains, locus YNL197C, strain WHI3, active compounds read low 0.996 | S. cerevisiae deletion strains, locus YNL209W, strain ssb2, active compounds read low 1 | S. cerevisiae deletion strains, locus YNL224C, strain SQS1, active compounds read low 0.99 | S. cerevisiae deletion strains, locus YNL233W, strain BNI4, active compounds read low 0.999 | S. cerevisiae deletion strains, locus YNL248C, strain rpa49, active compounds read low 1.02 | S. cerevisiae deletion strains, locus YNL250W, strain rad50, active compounds read low 0.983 | S. cerevisiae deletion strains, locus YNL271C, strain bni1, active compounds read low 0.994 | S. cerevisiae deletion strains, locus YNL298W, strain CLA4, active compounds read low 0.997 | S. cerevisiae deletion strains, locus YNL307C, strain MCK1, active compounds read low 0.987 | S. cerevisiae deletion strains, locus YNL322C, strain KRE1 (second series), active compounds read low 1.02 | S. cerevisiae deletion strains, locus YNL322C, strain KRE1, active compounds read low 0.988 and 0.996 | S. cerevisiae deletion strains, locus YNR049C, strain mso1, active compounds read low 1.01 | S. cerevisiae deletion strains, locus YNR052C, strain pop2, active compounds read low 0.991 | S. cerevisiae deletion strains, locus YOL006C, strain TOP1, active compounds read low 0.983 | S. cerevisiae deletion strains, locus YOL012C, strain htz1 0.89 | S. cerevisiae deletion strains, locus YOL147C, strain pex11, active compounds read low 0.986 | S. cerevisiae deletion strains, locus YOR001W, strain rrp6, active compounds read low 1.01 | S. cerevisiae deletion strains, locus YOR061W, strain CKA2, active compounds read low 0.964 | S. cerevisiae deletion strains, locus YOR069W, strain VPS5, active compounds read low 0.993 | S. cerevisiae deletion strains, locus YOR070C, strain gyp1, active compounds read low 1 | S. cerevisiae deletion strains, locus YOR080W, strain dia2, active compounds read low 1.01 | S. cerevisiae deletion strains, locus YOR083W, strain WHI5 (second series), active compounds read low 1 | S. cerevisiae deletion strains, locus YOR083W, strain WHI5, active compounds read low 0.988 | S. cerevisiae deletion strains, locus YOR106W, strain vam3, active compounds read low 1.02 | S. cerevisiae deletion strains, locus YOR136W, strain idh2, active compounds read low 0.973 | S. cerevisiae deletion strains, locus YOR144C, strain elg1, active compounds read low 0.987 | S. cerevisiae deletion strains, locus YOR184W, strain ser1, active compounds read low 0.981 | S. cerevisiae deletion strains, locus YOR231W, strain MKK1, active compounds read low 0.982 | S. cerevisiae deletion strains, locus YOR265W, strain rbl2, active compounds read low 1 | S. cerevisiae deletion strains, locus YOR270C, strain vph1, active compounds read low 1.11 | S. cerevisiae deletion strains, locus YOR290C, strain snf2, active compounds read low 1 | S. cerevisiae deletion strains, locus YOR316C, strain cot1, active compounds read low 0.984 | S. cerevisiae deletion strains, locus YPL051W, strain arl3, active compounds read low 1.01 | S. cerevisiae deletion strains, locus YPL078C, strain atp4, active compounds read low 1 | S. cerevisiae deletion strains, locus YPL106C, strain sse1, active compounds read low 0.977 | S. cerevisiae deletion strains, locus YPL240C, strain hsp82, active compounds read low 1 | S. cerevisiae deletion strains, locus YPL241C, strain CIN2, active compounds read low 0.994 | S. cerevisiae deletion strains, locus YPL256C, strain CLN2, active compounds read low 0.958 | S. cerevisiae deletion strains, locus YPR119W, strain clb2, active compounds read low 0.981 | S. cerevisiae deletion strains, locus YPR141C, strain kar3, active compounds read low 0.968 | S. cerevisiae deletion strains, locus YPR163C, strain tif3, active compounds read low 0.989 | S. cerevisiae deletion strains, locus YPR167C, strain met16, active compounds read low 0.985 | S. cerevisiae deletion strains, strain wtn01, active compounds read low 0.992 | S. cerevisiae strains, strain wild type, active compounds read low 0.981
